# Reference: PubChem BioAssay (NCATS)
# Several values for one entry are separate records, joined by “and”; a condition that tells them apart may be missing. Identical values can stand only once. Records with an inconclusive call do not appear. A call without a number means that no potency is given here. Unmarked numbers belong to inactive results. Activity calls are given as the source filed them. Unless noted, calls follow the shape of the dose curve; as a rule, active = well fitted curve in the direction sought with a large enough effect; inconclusive = small, poorly fitted or top-dose-only effect, or another doubt; inactive = no such curve, though single readings can be large; an effect the other way counts as inactive or inconclusive.
# Experiments:
# [1] = target: Cellular tumor antigen p53 (Homo sapiens) (UniProt P04637); assay: Primary qHTS for small molecule compounds that upregulate eGFP-tagged delta133p53alpha (in N-terminal) cells. (AID 2060322); settings: NCI-H358 eGFP-delta133p53alpha fluorescence, 24 h; activation: stronger effect = higher value; also: series mostly up to about 56 µM; nearly all actives have a fitted effect of over 75% in size
# Procedure, shortened: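 NCI-H358 cells pre-induced 24 h with 10 ng/ml doxycycline to express N-terminal eGFP-delta133p53alpha, then dosed 24 h at 37C without doxycycline; fixed, Hoechst-stained, GFP intensity by laser scanning cytometry, normalized to DMSO (0%) and 57.5 uM 5-azacytidine (100%).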
# [2] = target: Aldehyde dehydrogenase, mitochondrial (Homo sapiens) (UniProt P05091); assay: qHTS for Inhibitors of the Aldehyde Dehydrogenase Family (ALDH2) Confirmatory screens (AID 2061303; active = well fitted inhibition curve with a large enough effect; title and protocol of this record describe different tests; also: nearly all actives have a fitted effect of over 45% in size; also: potency is read from the fitted curve at half-maximal effect)
# [3] = qHTS for Inhibitors of the Aldehyde Dehydrogenase Family (ALDH1A2, ALDH1A3, ALDH2, ALDH3A1) (AID 2061307); also: nearly all actives have a fitted effect of over 50% in size; as to potency: test system not described further here; potency is read from the fitted curve at half-maximal effect
# [4] = target: Aldehyde dehydrogenase, mitochondrial (Homo sapiens) (UniProt P05091); assay: qHTS for Inhibitors of the Aldehyde Dehydrogenase Family (ALDH2) Primary screen (AID 2061308); also: nearly all actives have a fitted effect of over 55% in size
# [5] = target: Retinaldehyde dehydrogenase 3 (Homo sapiens) (UniProt P47895); assay: qHTS for Inhibitors of the Aldehyde Dehydrogenase Family (ALDH1A3) Confirmatory screens (AID 2061311); also: nearly all actives have a fitted effect of over 60% in size; also: potency is read from the fitted curve at half-maximal effect
# [6] = target: Retinaldehyde dehydrogenase 3 (Homo sapiens) (UniProt P47895); assay: qHTS for Inhibitors of the Aldehyde Dehydrogenase Family (ALDH1A3) Primary screen (AID 2061315)
# [7] = target: Aldehyde dehydrogenase 1A1 (Homo sapiens) (UniProt P00352); assay: qHTS for Inhibitors of the Aldehyde Dehydrogenase Family (ALDH1A1) Confirmatory screens (AID 2061316); also: nearly all actives have a fitted effect of over 65% in size; also: potency is read from the fitted curve at half-maximal effect
# [8] = BET inhibitor-based combinations targeting novel dependencies in MECOM-rearranged (r) AML: SET-2 cell line (AID 2202231); settings: SET-2 AML cells viability, CellTiter-Glo luminescence, 48 h; viability: stronger effect = lower value, concentration not given here; also: nearly all actives have a fitted effect of over 35% in size; also: potency is read from the fitted curve at half-maximal effect
# Procedure, shortened: (§1)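 Luminescent ATP readout (CellTiter-Glo) after 48 hr drug exposure gives viability. Curves span 11 concentrations and are normalized to DMSO and empty wells. Activity is reported as area under the curve and its Z-transform within each cell line.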
# [9] = BET inhibitor-based combinations targeting novel dependencies in MECOM-rearranged (r) AML: OCI-AML3 cell line (AID 2202232); settings: Potency: OCI-AML3 viability; also: nearly all actives have a fitted effect of over 35% in size; also: potency is read from the fitted curve at half-maximal effect
# Procedure, shortened: as §1
# [10] = BET inhibitor-based combinations targeting novel dependencies in MECOM-rearranged (r) AML: HNT-34 cell line (AID 2202234); also: nearly all actives have a fitted effect of over 35% in size
# Procedure, shortened: (§2)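 Luminescent ATP readout (CellTiter-Glo, 15 min at room temperature) after 48 hr drug exposure gave viability. Dose-response curves, normalized to DMSO and empty-well controls, were summarized as area under the curve and its mean-centred Z-score.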
# [11] = BET inhibitor-based combinations targeting novel dependencies in MECOM-rearranged (r) AML: UCSD-AML1 cell line (AID 2202235); also: series mostly up to about 46 µM; nearly all actives have a fitted effect of over 40% in size
# Procedure, shortened: as §2
# [12] = BET inhibitor-based combinations targeting novel dependencies in MECOM-rearranged (r) AML: AML-194 cell line (AID 2202237; also: nearly all actives have a fitted effect of over 40% in size; also: potency is read from the fitted curve at half-maximal effect)
# Procedure, shortened: as §1
# [13] = target: Retinal dehydrogenase 2 (Homo sapiens) (UniProt O94788); assay: qHTS for Inhibitors of the Aldehyde Dehydrogenase Family (ALDH1A2) Confirmation screens (AID 2061314); also: nearly all actives have a fitted effect of over 65% in size
# [14] = BET inhibitor-based combinations targeting novel dependencies in MECOM-rearranged (r) AML: MV-4-11 cell line (AID 2202233); also: nearly all actives have a fitted effect of over 45% in size; also: potency is read from the fitted curve at half-maximal effect
# Procedure, shortened: as §2
# [15] = BET inhibitor-based combinations targeting novel dependencies in MECOM-rearranged (r) AML: AML-191 cell line (AID 2202236; also: nearly all actives have a fitted effect of over 35% in size; also: potency is read from the fitted curve at half-maximal effect)
# Procedure, shortened: as §1
# [16] = target: Retinaldehyde dehydrogenase 3 (Homo sapiens) (UniProt P47895); assay: qHTS for Inhibitors of the Aldehyde Dehydrogenase Family (ALDH1A3) Validation screen (AID 2061312); also: nearly all actives have a fitted effect of over 45% in size
# Chain of Cellular tumor antigen p53 (Homo sapiens) (P04637 whole entry, looked up): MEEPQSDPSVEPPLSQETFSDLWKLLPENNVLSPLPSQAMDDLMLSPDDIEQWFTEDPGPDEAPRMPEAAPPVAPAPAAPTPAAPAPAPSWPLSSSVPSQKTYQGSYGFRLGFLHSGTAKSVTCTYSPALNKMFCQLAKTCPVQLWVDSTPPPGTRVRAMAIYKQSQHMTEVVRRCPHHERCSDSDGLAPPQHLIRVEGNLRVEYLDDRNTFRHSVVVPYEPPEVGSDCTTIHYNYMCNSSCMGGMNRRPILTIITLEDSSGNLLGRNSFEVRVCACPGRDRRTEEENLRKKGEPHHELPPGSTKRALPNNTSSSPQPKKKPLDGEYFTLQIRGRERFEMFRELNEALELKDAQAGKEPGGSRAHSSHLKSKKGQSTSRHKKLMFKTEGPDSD
compound,measurement,setting,value
CC(=O)N(O)CCCCCN1C(=O)CCC1=O,activation,[1],-6.25%
same,Potency,[2],inactive
same,Potency,[3],inactive
same,Potency,[4],inactive
same,Potency,[5],inactive
same,Potency,[6],inactive
same,Potency,[7],inactive
O=C1C(c2c(O)[nH]c3ccccc23)=Nc2ccccc21,activation,[1],-10.6% and 17.7%
same,Potency,[2],inactive
same,Potency,[3],inactive
same,Potency,[4],inactive
same,Potency,[5],inactive
same,Potency,[6],inactive
same,Potency,[7],inactive
same,viability,[8],103%
same,Potency,[9],inactive
same,Potency,[10],inactive
same,Potency,[11],inactive
same,Potency,[12],inactive
CN(C)c1cccc(-c2c3c(=O)n(-c4ccccc4Cl)[nH]c3cc(=O)n2C)c1,activation,[1],5.36% and -13.4%
same,Potency,[2],inactive
same,Potency,[3],inactive
same,Potency,[4],inactive
same,Potency,[13],inactive
same,viability,[8],110%
same,Potency,[9],inactive
same,Potency,[14],inactive
same,Potency,[10],inactive
same,Potency,[11],inactive
same,Potency,[15],inactive
same,Potency,[12],inactive
CN1CCN(C2=Nc3ccccc3Nc3ccc(O)cc32)CC1,activation,[1],1.91%
same,Potency,[2],inactive
same,Potency,[3],inactive
same,Potency,[4],inactive
same,Potency,[16],inactive
same,Potency,[13],inactive
same,Potency,[7],inactive
Cc1nc2c(C#N)c[nH]n2c(=O)c1C(C)C,activation,[1],23.5%
same,Potency,[2],inactive
same,Potency,[3],inactive
same,Potency,[4],inactive
same,Potency,[13],inactive
same,Potency,[6],inactive
same,Potency,[7],inactive
CC(C)(Cc1ccccc1)NCC(O)c1ccc(O)c(NS(C)(=O)=O)c1 (stereo unspecified),activation,[1],-0.955%
same,Potency,[2],inactive
same,Potency,[3],inactive
same,Potency,[4],inactive
same,Potency,[16],inactive
same,Potency,[13],inactive
same,Potency,[7],inactive
CCOc1ccc(Cc2nc(-c3c(C)nc4ccccn34)cs2)cc1,activation,[1],-8.33%
same,Potency,[2],12.6 µM (active)
same,Potency,[3],11.2 µM (active)
same,Potency,[4],inactive
same,Potency,[5],14.1 µM (active)
same,Potency,[6],inactive
same,Potency,[7],6.34 µM (active)
CCOc1ccc(Nc2nc(-c3c(C)nc4ccccn34)cs2)cc1,activation,[1],-3.9% and 0%
same,Potency,[2],15.8 µM (active)
same,Potency,[3],7.94 µM (active)
same,Potency,[4],inactive
same,Potency,[16],inactive
same,Potency,[13],inactive
same,Potency,[6],inactive
same,Potency,[8],0.132 µM (active)
same,Potency,[9],0.0833 µM (active)
same,Potency,[14],0.105 µM (active)
same,Potency,[15],0.0833 µM (active)
same,Potency,[12],0.332 µM (active)
C=C1CC[C@H]2[C@@](C)(CCC(OC3OC(CO)C(O)C(O)C3O)[C@@]2(C)CO)C1C(=O)CC1=CCOC1=O (stereo partly specified),activation,[1],-1.53%
same,Potency,[2],inactive
same,Potency,[3],inactive
same,Potency,[4],inactive
same,Potency,[13],inactive
